# TRb SRC2 PPI: disrupts binding of human TR beta to SRC2 | TRbeta-SRC2 peptide binding, fluorescence polarization; receptor liganded with 1 µM T3 | 0.065% of 280,000 active | AID 1469 | P10828 | Potency, µM (titrated, usually from 106 µM), for inactives: top-dose activity change, negative = inhibition, usual class: inhibitors;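 also: plate controls were bound peptide for no effect and peptide without receptor for full effect; nearly all actives have a fitted effect of over 50% in size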
# Target sequence (P10828 whole entry, looked up): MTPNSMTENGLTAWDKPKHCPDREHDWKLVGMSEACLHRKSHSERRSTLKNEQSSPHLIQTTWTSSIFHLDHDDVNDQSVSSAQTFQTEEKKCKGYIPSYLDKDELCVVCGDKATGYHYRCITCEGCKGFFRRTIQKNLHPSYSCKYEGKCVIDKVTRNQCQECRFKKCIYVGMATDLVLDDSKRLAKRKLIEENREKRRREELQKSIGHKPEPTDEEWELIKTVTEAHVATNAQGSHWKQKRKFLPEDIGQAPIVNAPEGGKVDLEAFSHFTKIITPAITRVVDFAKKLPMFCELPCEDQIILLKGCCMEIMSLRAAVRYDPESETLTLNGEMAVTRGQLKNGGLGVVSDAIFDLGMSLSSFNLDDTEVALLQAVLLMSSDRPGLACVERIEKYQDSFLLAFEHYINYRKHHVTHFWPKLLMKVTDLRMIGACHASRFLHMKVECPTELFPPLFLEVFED
#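 Assay buffer: 20 mM Tris-HCl, 100 mM NaCl, 10% glycerol, 1 mM EDTA, 0.01% NP-40, 1 mM DTT, 1 uM T3, 5% DMSO; TRb LBD 0.6 uM, Texas Red SRC2 20 nM; FP after 5 hr.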
# RGS12 GoLoco inh: blocks human Gai1 binding to RGS12 GoLoco peptide, red readout | AID 880 | Potency, µM (highest dose often 61.6 µM), for inactives: at the highest dose activity, negative = inhibition, actives largely listed as inhibitors | P63096 | Gai1:RGS12 GoLoco peptide FP, rhodamine, 10 min | 0.44% of 230,000 active; active = well fitted inhibition curve with a large enough effect, not every such curve was filed as active; inactive = no such curve, though single readings can be large or run the other way; also: nearly all actives have a fitted effect of over 30% in size
# Tau fluor counter: counter-screen for tau fibril formation inhibitors; Potency, µM (titrated, usually from 57.7 µM), inactives show top-dose activity change, negative = decrease; 0.93% of 280,000 active; tau K18 P301L Alexa594 fluorescence, heparin fibrillization; also: nearly all actives have a fitted effect of over 55% in size
#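 Human K18 P301L tau (15 uM unlabeled plus 0.24 uM Alexa 594-labeled, final) in 100 mM sodium acetate pH 7 was mixed with compound and 20 uM heparin and incubated 6 hr at 37 C.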
# TexasRed fluor: Texas Red fluorescence interference in TRb-SRC2 counter-screen | TRb/SRC2 Texas Red total fluorescence interference | Potency, µM (doses to about 106 µM), inactives show at the highest dose fluorescence change, negative = quenching | 0.29% of 280,000 active; active = well fitted curve in either direction with a large enough effect; inconclusive = small, poorly fitted or top-dose-only effect
#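 Human TRb ligand-binding domain at 0.6 uM with 20 nM Texas Red SRC2 peptide in Tris buffer containing 1 uM T3 and 5% DMSO, incubated with compound 5 h at ambient temperature. Total fluorescence (555/632 nm) calculated as parallel + 2 × perpendicular.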
# Tau ThT inhib: blocks human tau fibril formation measured by thioflavin T. recombinant tau K18 P301L (four-repeat tau fragment), heparin-induced fibrillization, ThT fluorescence. 2.1% of 270,000 active. Potency, µM (highest dose often 57.4 µM), for the others: at the highest dose activity, negative = inhibition, actives largely listed as inhibitors. AID 1460; also: nearly all actives have a fitted effect of over 55% in size
# Target sequence (P10636 561-689 P618L limits assumed): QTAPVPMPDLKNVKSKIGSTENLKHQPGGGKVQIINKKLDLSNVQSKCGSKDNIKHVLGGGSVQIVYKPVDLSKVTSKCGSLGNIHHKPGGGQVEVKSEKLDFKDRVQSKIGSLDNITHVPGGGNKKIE
#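 Heparin-induced (20 uM) aggregation of recombinant human K18 P301L tau, 15 uM unlabeled with 0.24 uM labeled, pH 7 acetate buffer, 6 hr at 37 C with compound. Fibrils quantified by 30 uM ThT fluorescence after 1 hr ambient incubation.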
# Tau fibril FP: tau fibrillization inhibition (FP) | AID 1468 | K18 P301L tau heparin fibrillization, Alexa594 FP, 6 h | 0.39% of 280,000 active | P10636 | Potency, µM (series often up to 57.7 µM), for the others: at the top dose activity, negative = inhibition, hits mostly inhibitors; also: nearly all actives have a fitted effect of over 55% in size
#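 Human tau K18 […] P301L fragment, 15 uM unlabeled plus 0.24 uM Alexa 594-labeled tau (final), with compound and 20 uM heparin in 100 mM sodium acetate pH 7; 6 hr at 37 C, then Alexa 594 FP read.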
# The depositor's hits bear a star; ? = inconclusive; . = not tested or not shown; ! = not confirmed by another sample; [ ] = another dose, or the depositor's remark. Shown are actives, neighbours in structure and some others; about 3.1% of the full set was active somewhere. Unless noted, calls follow the shape of the dose curve; as a rule, active = well fitted curve in the direction sought with a large enough effect; inconclusive = small, poorly fitted or top-dose-only effect, or another doubt; inactive = no such curve, though single readings can be large; an effect the other way counts as inactive or inconclusive. Unless noted, % is scaled to controls: 0 for no effect and ±100 for the full control effect; potency is read from the fitted curve at half-maximal effect.
SMILES,TRb SRC2 PPI,RGS12 GoLoco inh,Tau fluor counter,TexasRed fluor,Tau ThT inhib,Tau fibril FP
O=S1(=O)C=C(Sc2nc3cc(Cl)ccc3o2)c2ccccc21,-2%,.,7.1µM*[quencher],-3%,?,25µM*
O=C(O)c1ccncc1,-1%,4%,-3%,-3%,2%,-8%
COc1ccc(C2CC(=O)C3=C(C2)Nc2ccccc2NC3c2coc3ccccc3c2=O)cc1OC (stereo not drawn),11%,3%,?,-3%,-14%,6%
CCOC(=O)N1CCN(c2cc(N)c([N+](=O)[O-])cc2F)CC1,5%,6%,-16%,1%,4.5µM*,-4%
COc1cccc(N=Nc2c(N)[nH]n3c(=O)c4c(nc23)CCCC4)c1,0%,-2%,?,-2%,1.4µM*,3%
Cc1nc(NC(=O)CC(C)C)sc1-c1csc(Nc2ccc(Cl)cc2)n1,0%,33%,11µM*[quencher],2%,?,6%
CCOC(=O)C1CCN(S(=O)(=O)c2ccc(Cl)nc2)CC1,-6%,1%,-4%,-1%,-1%,3%
CC(NC(=O)c1sc2cc([N+](=O)[O-])ccc2c1Cl)C(C)(C)C (stereo not drawn),0%,.,-26%,-4%,22µM*,?
COc1ccc(NC(=S)Nc2ccc(OCc3ccccc3)cc2)cc1OC,-7%,-14%,25µM*[quencher],5%,?,18%
Cc1ccc(-n2c(O)c(/C=N/c3ncn[nH]3)c3ccccc3c2=O)cc1,1%,15%,5%,-6%,-7%,4%
CCCCn1c(NC(=O)c2ccco2)c(S(=O)(=O)c2ccc(C)cc2)c2nc3ccccc3nc21,-29%,72%,?,-9%,16µM*,?
Cc1cc(=O)n2[nH]c(=O)c(N=Nc3ccccc3)c2[nH]1,-3%,8%,-13%,-14%,14µM*,7%
COc1cc(NS(=O)(=O)c2ccc3[nH]c4c(c3c2)CCCC4)cc(OC)c1OC,-15%,.,?,20µM*[quencher],-13%,18%
CSCC[C@H](NC(=O)NCCC1=CCCCC1)C(=O)O,10%,5%,0%,1%,2%,6%
Nc1nc2c(nc(Br)n2C2OC(CO)C(O)C2O)c(=O)[nH]1 (stereo not drawn),1%,1%,-9%,5%,-6%,-10%
O=[N+]([O-])c1ccccc1C1Nc2cccc3cccc(c23)N1,-11%,-2%,?,-14%,?,-5%
Cc1nnc(N/N=C/c2ccc(O)c([N+](=O)[O-])c2)[nH]c1=O,1%,10%,-2%,0%,?,11%
COc1ccc(Cc2nc(=S)[nH][nH]2)cc1Br,1%,14%,3%,-4%,-1%,4%
COc1ccc(C2CC(=O)C=C(NCc3ccc4c(c3)OCO4)C2)cc1 (stereo not drawn),-4%,5%,-2%,-5%,.,-2%
O=C(O)CCCCCNc1ccc2nsnc2c1[N+](=O)[O-],-12%[53 µM],-1%,-1%,35µM*[quencher],6%,-1%
CCCCN(C)CC(O)Cn1cc(/C=C/C(=O)c2ccc(OCC)cc2)c2ccccc21 (stereo not drawn),3%,.,?,-2%,11µM*,-12%
CSc1ccc(CNc2ccc(Cl)cc2)cc1,5%,8%,-29%,1%,-13%,8%
O=[N+]([O-])c1ccc(-n2nnnc2-c2ccccc2)cc1,-1%,8%,-4%,-3%,-5%,10%
CN(C)C(=O)CN1CCN(c2nc3nonc3nc2N2CCCCC2)CC1,-5%,-12%,1%,1%,-6%,0%
O=C(O)CC/C(=N/NC(=O)CNC(=O)C(c1ccccc1)c1ccccc1)c1ccccc1,-2%,-3%,-1%,1%,-2%,-2%
SMILES,TRb SRC2 PPI,RGS12 GoLoco inh,Tau fluor counter,TexasRed fluor,Tau ThT inhib,Tau fibril FP
O=C(/C=C/c1ccc(Cl)cc1)N1CCN(c2ccc(Cl)cc2[N+](=O)[O-])CC1,10%,3%,-20%,1%,7.9µM*,2%
COc1ccc2nc(NC(=O)c3cc(=O)c4cc(C)c(C)cc4o3)sc2c1,5%,.,-12%,-9%,?,0%
Nc1ccc(-c2nc3ccc(N)cc3s2)cc1,5%,-3%,?,-12%,11µM*,1%
CCOC(=O)c1c(N)sc2c1CCSC2,3%,24%,?,-3%,25µM*,-14%
COc1cccc(NS(=O)(=O)c2ccc3c(c2)C2C=CCC2C(c2ccc(C(=O)O)cc2)N3)c1 (stereo not drawn),3%,52%,13µM*[quencher],-4%,14µM*,?
Cc1ccc(NC2=CC(=O)C(=O)c3ccccc32)cc1,-9%,-8%,?,-8%,25µM*,?
COc1cc(OC)c(OC)cc1/C=N/NC(=O)c1cc(-c2cccn2C)n[nH]1,0%,8%,?,-9%,13µM*,11%
COc1cccc([C@@H]2Oc3ccc(Br)cc3C[C@H]2OC(=O)N[C@H](C)C2CCCCC2)c1,-1%,1%,-4%,-3%,-5%,-3%
Cc1ccc2c(c1)c(=O)c1c3n2CCN(C(=O)CCl)C3CC1 (stereo not drawn),-5%,3%,?,-3%,14µM*,?
CCCNC(=O)c1ccc(-n2c(-c3ccccc3)cc3c2CCCCC3)cc1,4%,.,?,5%,5%,?
O=c1[nH]c(Cc2cccs2)nc2ccccc12,1%,14%,-7%,-2%,-8%,-1%
CCc1ccc(CNc2ccc(O)cc2)cc1,-13%,14µM*,?,0%,3.2µM*,7.1µM*
O=C(NCCSc1c[nH]c2ccccc12)c1ccc(Cl)cc1,-4%,.,20µM*[quencher],-2%,?,-3%
COc1cc(/C=N/n2c(-c3ccc4c(c3)NC(=O)CO4)csc2=Nc2cccc(C)c2)ccc1O,-1%,-2%,4%,1%,5%,12%
Cc1cc(C(=O)N/N=C/C=C/c2ccc([N+](=O)[O-])cc2)n[nH]1,-1%,8%,-18%,3%,1.8µM*,0%
Cc1ccccc1N=Nc1ccc(O)c2ncccc12,-7%,10%,-17%,0%,?,8%
CCCCN(CCCC)CCCCCCN(CCCC)CCCC,0%[201 µM],.,.,3%[201 µM],.,.
Cc1noc(/C=C/Nc2ccc(F)cc2F)c1[N+](=O)[O-],2%,1%,-18%,-1%,3.2µM*,0%
C=C(C)COc1ccc(-c2[nH]ncc2-c2ccc(Br)cc2)c(O)c1,-5%,1%,10µM*[quencher],-4%,?,28µM*
